This is part of a sample that, as a whole, favours compounds with a hit. Of some 79,000 tested, about 15% had one in any assay. Values without a mark were called inactive. Calls of active or inactive are those of the source. Cut-off read from the data, not from the text of the source: active = growth inhibition above about 70%; inactive = the rest. Where a SMILES comes first, the peptide text is derived from it. The star is where a group is joined. Cbz = O=C(OCc1ccccc1)*
experiment: NCI Yeast Anticancer Drug Screen. Data for the mec2-1 strain (AID 157); details: S. cerevisiae mec2-1 strain, at 50.0 µM, active compounds read high
How it was run: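 Growth inhibition is read against vehicle-treated controls after compound exposure of the mec2-1 yeast strain, which is defective in DNA damage repair or cell cycle control.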

Row | SMILES | growth inhibition
1 | COc1cc(O)c(C(C)=O)c(OC)c1 | -12.8%
2 | Cc1n[nH]c(=O)n1Nc1ccccc1 | -7.7%
3 | O=S(=O)(Cc1c(Cl)c(Cl)c(Cl)c(Cl)c1Cl)c1ccc(Cl)cc1 | -0.6%
4 | CCC(=O)C1(CCCN(C)C)c2ccccc2Sc2ccccc21 | 2.45%
5 | O=C1OCCC1(Cc1ccc(Cl)cc1)Cc1ccc(Cl)cc1 | -22.9%
6 | NC(=O)c1ncnc2nc[nH]c12 | -42.5%
7 | Oc1cc2nc3ccccc3nc2c2ccc(Br)cc12 | -7.45%
8 | Cn1ccc(=S)c2ccccc21 | 1.25%
9 | Cc1c(-c2ccc3c(c2)OCO3)sc(N)c1C#N | -15.5%
10 | C/C=C(\C)C(=O)N1c2ccccc2CC1c1c(C)[nH]c2ccccc12 (stereo not given) | 3.65%
11 | CCCc1ccc(N=Cc2cc(OC)c(OC)c(OC)c2)cc1 | 13.3%
12 | O=NN(CCCl)C(=O)Oc1ccc2ccccc2c1 | -9.35%
13 | CC(=O)Nc1cccc(OCCOc2ccccc2[N+](=O)[O-])c1 | -11.3%
14 | COC1C(O)CC(OC2CC(OC3CC(O[C@@H]4C(=O)c5c(cc6cc(OC7CC(OC8CC(O)C(O)C(C)O8)C(O)C(C)O7)c(C)c(O)c6c5O)C[C@H]4[C@H](OC)C(=O)[C@@H](O)[C@@H](C)O)OC(C)C3O)OC(C)C2O)OC1C (stereo not given in full) | 28.9%
15 | NC(CO)C(O)c1ccc([N+](=O)[O-])cc1 (stereo not given) | -33.2%
16 | Cc1no[n+]([O-])c1NC(=O)OCc1ccccc1 | -11%
17 | COC1/C=C/OC2(C)Oc3c(C)c(O)c4c(O)c(c5c(nc(-c6ccco6)n5-c5ccccc5)c4c3C2=O)NC(=O)/C(C)=C\C=C\C(C)C(O)C(C)C(O)C(C)C(OC(C)=O)C1C (stereo not given) | -13.8%
18 | Cc1ccc(C(C)C)nc1 | 18.5%
19 | Cc1c2oc3c(C)ccc(C(=O)NCCN4CCN(c5ccccc5)CC4)c3nc-2c(C(=O)NCCN2CCN(c3ccccc3)CC2)c(N)c1=O | 2.2%
20 | CNC(=O)Nc1ccc(Cl)cc1C(=O)O | 2.45%

Row | SMILES | growth inhibition
21 | O=C(CNC(=O)C(CCC(=O)OCc1ccccc1)NC(=O)OCc1ccccc1)NCC(=O)Oc1ccc([N+](=O)[O-])cc1 (stereo not given) | 13.6%
22 | O=C(Nc1ccn(CCI)c(=O)n1)c1ccccc1 | -37.4%
23 | CC1(C(=O)O)CCC(C(=O)Nc2ccccc2)C1(C)C (stereo not given) | -20.6%
24 | NNc1cc(S(=O)(=O)O)cc(C(=O)O)c1O | 49%
25 | CC(=O)O[C@H]1C[C@H]2[C@@H](OC(C)=O)/C=C3\C[C@](C)(C(=O)[C@H](O)C(=C1C)C2(C)C)[C@@H](O)C[C@@H]3OC(=O)[C@H](O)[C@H](c1ccccc1)N(C)C | -0.45%
26 | COC(=O)COc1cc2c(cc1C(C)c1ccc(O)cc1)OCO2 (stereo not given) | 98.5% (active)
27 | NC(=O)CO | -15.9%
28 | N=c1c2ccccc2nc2oc3ccc(Cl)cc3n12 | -32.5%
29 | COC(=O)C1CC=CCCC1=O (stereo not given) | -10.8%
30 | COc1ccc(-c2cc(=O)c3c(O)cc(O)c(-c4cc(-c5cc(=O)c6c(O)cc(OC)cc6o5)ccc4OC)c3o2)cc1 | 17.1%
31 | O=C1ON(c2ccccc2)C(c2cccc(Cl)c2)N1c1ccccc1 (stereo not given) | -2.85%
32 | O=C(O)c1ccc(B(O)O)cc1[N+](=O)[O-] | 4.75%
33 | CC(C)C(NC(=O)C(Cc1ccc(O)cc1)NC(=O)OCc1ccccc1)C(=O)O (stereo not drawn) (Cbz-Tyr-Val-OH; configuration not given here) | -3.25%
34 | COc1cccc(-c2nc(-c3cnccn3)n(C3OC(CO)C(O)C3O)n2)c1 (stereo not given) | -22.4%
35 | O=C1C(=Cc2cccnc2)C(=O)c2ccccc21 | 15.3%
36 | O=C(Cc1c[nH]c2ccccc12)N/N=C/c1ccccc1[N+](=O)[O-] | -4.75%
37 | N=C(N)SCc1cn2ccccc2n1 | -30.5%
38 | CSCCC(NC=O)C(=O)O (stereo not given) | -5.35%
39 | O=c1ccc2cc(Cl)ccc2o1 | -12.9%
40 | COC(=O)C12OCC34C(CC(C(C)=O)C(C)(CC(=O)O)C3C(O)C1O)OC(=O)C(OC(=O)/C=C(\C)C(C)C)C24 (stereo not given) | 21.3%

From PubChem BioAssay (NCI)
